Pf growth 48h: P. falciparum growth inhibition at 48 hours (one generation). P. falciparum luciferase growth in erythrocytes, 48 h. Potency, µM (titrated, usually from 28.7 µM), hits mostly inhibitors. 310,000 compounds, 5.9% hits. AID 504832
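First compound was added to culture medium, then infected red cells at 0.1% parasitemia and 2% hematocrit (final). After incubation at 37 C under 5% CO2, luciferase detection reagent was dispensed and light output recorded.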
SARS PLP yeast: SARS-CoV PLP inhibition in yeast; 330,000 compounds, 0.19% hits; AID 485353; Potency, µM (titrated, usually from 32.9 µM), usual class: activators; S. cerevisiae expressing SARS-CoV PLpro, growth rescue; calls by dose curve; note: nearly all actives have a fitted effect of over 55% in size
Pf growth 96h: P. falciparum growth inhibition at 96 hour, primary screen for plastid delayed-death inhibitors; P. falciparum luciferase reporter growth, 96 h; Potency, µM (doses to about 28.7 µM), usual class: inhibitors; 320,000 compounds, 6.9% hits
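P. falciparum expressing integrated firefly luciferase, in erythrocytes at 2% hematocrit, 0.05% parasitemia, incubated with compounds 96 h at 37 C, 5% CO2. Growth inhibition read as loss of luminescence; two-generation exposure targets delayed-death apicoplast inhibitors.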
NS1 function inh: influenza NS1 inhibition; Potency, µM (doses to about 46.1 µM); 270,000 compounds, 0.4% hits; AID 2326; calls by dose curve; note: actives are rising curves; nearly all actives have a fitted effect of over 50% in size
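Read-out: OD600 growth recovery of NS1-expressing budding yeast. Cells grown overnight at 30C in -URA glucose medium, washed, resuspended and diluted 1:100 in 2% galactose assay medium, pH 6.0. Same strain lacking NS1 served as positive control.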
Shiga inhibitor: blocks Shiga toxin action in Vero cells. Vero cells, Shiga toxin protein synthesis inhibition reporter. inhibition, % at 38.7 µM. 290,000 compounds, 9.2% hits. AID 2315; in the data active = inhibition mostly above about 28%, no sharp cut-off; inactive = mostly below about 43%
Cycloheximide cs: counter-screen for Shiga toxin inhibitors: cycloheximide protein synthesis inhibition; cell reporter, cycloheximide protein synthesis inhibition counterscreen; 300,000 compounds, 12% hits; AID 2314; max response, %; in the data active = max response mostly above about 13%, no sharp cut-off; inactive = mostly below about 14%; note: read at 38.3 µM for the half of the compounds with a filed dose
Hits are given with their value; 0 = inactive; ? = inconclusive; - = no result shown; [ ] = another dose, or the depositor's remark. A selection: hits, their analogues and other compounds. The true share with any hit is near 21%. Unless noted, calls come from the whole dose curve; as a rule, active = well fitted inhibition curve with a large enough effect; inconclusive = small, poorly fitted or top-dose-only effect, or another doubt; inactive = no such curve, though single readings can be large or run the other way.

SMILES	Pf growth 48h	SARS PLP yeast	Pf growth 96h	NS1 function inh	Shiga inhibitor	Cycloheximide cs
CCn1ccnc1CN(C)C(=O)c1cc(COc2ccc(OC)c3ccccc23)on1	?	0	0	0	0	8.3
C=CCn1c(SCC(=O)Nc2cccc(S(=O)(=O)N(C)c3ccccc3)c2)nnc1C1CC1	0	0	?	-	-	-
O=C(NCCCN1CCOCC1)c1cc(-c2ccc(F)cc2)on1	0	0	0	0	0	0
CN(C)C(=O)Oc1ccc(OC(=O)N(C)C)cc1	0	0	-	0	0	0
O=C(CN(C(=O)CCC(=O)Nc1nccs1)c1ccc(F)cc1)NCCc1ccccc1	?	0	?	0	0	0
Cc1ccc(/C=C/c2nnc(-c3cccs3)o2)cc1	0	0	0	0	48	46
Cc1cc(C)c2c3c(oc2n1)C(=O)N(c1cccc(Cl)c1)CC(=O)N3	0	0	0	0	0	0
COC(=O)C1(C)NC(c2cccc(C)c2)C2C(=O)N(c3ccc(F)cc3)C(=O)C21 (centres undefined)	0	0	3.7µM	0	0	0
CCN(CC)CCN1C(=O)C2C(C(=O)Nc3ccc(C(C)C)cc3)C3C=CC2(O3)C1C(=O)NC1CCCCC1 (centres undefined)	?	0	0	0	0	0
Clc1ccc(C2=NN(c3ccccc3)C(c3ccco3)C2)cc1 (centres undefined)	0	0	?	0	75	44
C/C(=N\NC(=O)c1c(C)nc2ccccn12)c1cccc([N+](=O)[O-])c1	0	0	0	-	0	0
CC(C)C[C@H](NC(=O)c1nc[nH]c1C(=O)NCC(=O)OC(C)(C)C)C(=O)OCc1ccccc1	?	0	0	0	0	0
COc1ccc(OC)c(C(=O)c2ccc(C(=O)Nc3cccc4ccccc34)cc2)c1	?	0	0	0	0	0
CCCCN(CCCC)CCNC(=O)c1cn(C)c2ccc(S(=O)(=O)N3CCCC3)cc2c1=O	0	-	12µM	0	0	0
COc1ccc(N2C(=O)CC(NCCNc3ccc([N+](=O)[O-])cn3)C2=O)cc1 (centres undefined)	0	0	0	0	0	0
O=C(Nc1cccnc1)c1ccc(Br)s1	0	0	0	0	105	31
O=C(Nc1cccc(Cl)c1)c1cc(-c2ccco2)on1	0	0	0	0	56.0	31.4
Cc1c(NC(=O)c2ccc([N+](=O)[O-])o2)cccc1-c1nc2ncccc2o1	11.7µM	0	0	0	0	0
CC1CCCCC1NC1=NCCCS1 (centres undefined)	?	0	0	0	0	0
O=C(Nc1ccncc1)C1CCC(CNS(=O)(=O)c2cccc3nsnc23)CC1 (centres undefined)	?	0	?	0	0	0
c1ccc(COc2ccc(OCCCCN3CCCCC3)cc2)cc1	-	0	?	0	69.9	55.2
CCOC(=O)N1CCN(c2c(NCc3cccs3)c(=O)c2=O)CC1	-	0	11.7µM	0	0	0
CC1CC(C)CN(C(=O)c2ccc3ccccc3c2)C1 (centres undefined)	0.83µM	0	?	-	-	-
O=[N+]([O-])c1ccccc1/C=N/N1CCN(Cc2ccccc2)CC1	0	0	?	0	-	45
CC1=NN(c2ccc([N+](=O)[O-])cc2)C(=O)/C1=C\N(C)C	0	0	7.38µM	0	0	22.0
SMILES	Pf growth 48h	SARS PLP yeast	Pf growth 96h	NS1 function inh	Shiga inhibitor	Cycloheximide cs
CCN(CC)S(=O)(=O)c1ccc(-c2csc(C)n2)cc1	0	0	?	0	0	0
CCOC(=O)C1(Cc2cccc(OC)c2)CCN(Cc2cccn2-c2nccs2)CC1	11.7µM	0	?	0	0	0
CCc1ccc(NC(=O)C(CC)Sc2nc3cc4c(cc3c(=O)n2Cc2ccco2)OCO4)cc1 (centres undefined)	-	0	2.6µM	0	0	0
CCOC(=O)c1c(C)[nH]c(C(=O)COC(=O)c2ccco2)c1C	-	0	-	-	-	-
COc1ccccc1CNC(=O)CN1C(=O)COc2ccc(S(=O)(=O)N3CCCCC3)cc21	?	0	0	0	0	0
Cc1cc(SCC(=O)c2ccccc2)n2ncc(-c3ccccc3)c2n1	0	0	0	0	67	61
